# Source: PubChem BioAssay (The Scripps Research Institute Molecular Screening Center)
# Shown are actives, neighbours in structure and some others; about 1.1% of the full set was active somewhere.
# SRC2 inh: human SRC2 (NCOA2) inhibition; inhibition, % at 9 µM; Q15596; hit rate 0.17% among 370,000; HEK293 GAL4-SRC2 luciferase reporter, luminescence;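 active = inhibition above the mean inhibition of all tested compounds plus 3 SD, set per campaign, cut at about 52% in these data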;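 note: 0% = DMSO treated cells and 100% = cells given Gossypol at 36 µM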
# SRC3 inh: inhibitors of human steroid receptor coactivator 3 (SRC3); Q9Y6Q9; HEK293 GAL4-SRC3 luciferase reporter, luminescence; inhibition, % at 3.6 µM; hit rate 0.17% among 360,000; AID 588352;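 active = inhibition above a per-campaign cutoff, the mean of all compounds plus 3 SD, cut at about 60% in these data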;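 note: 0% = DMSO-treated cells and 100% = gossypol-treated cells at 36 µM; higher means less SRC3-driven luciferase light from the GAL4 reporter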
# COUP-TFII inh: inhibitors of human COUP-TFII (NR2F2). hit rate 0.7% among 370,000. HEK293T NGFI-A luciferase reporter, luminescence. P24468. AID 686940. inhibition, % at 8.6 µM;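 active = inhibition above a per-plate cutoff, mean inhibition of test wells between control levels plus 3 SD, cut at about 38% in these data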;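 note: cells cotransfected with COUP-TFII expression vector driving the NGFI-A reporter; 0% = median of COUP-TF2 test wells and 100% = reporter-only cells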
# LRH-1 inv ag: inverse agonists of human LRH-1 (NR5A2). hit rate 0.13% among 360,000. inhibition, % at 3.6 µM. O00482. HEK293T StAR-luciferase reporter, LRH-1 transfected, 24 h;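 active = inhibition above the mean inhibition of all tested compounds plus 3 SD, cut at about 73% in these data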;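 note: 0% = DMSO wells and 100% = reporter-only cells lacking LRH-1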
# Target sequence (O00482 whole entry, looked up): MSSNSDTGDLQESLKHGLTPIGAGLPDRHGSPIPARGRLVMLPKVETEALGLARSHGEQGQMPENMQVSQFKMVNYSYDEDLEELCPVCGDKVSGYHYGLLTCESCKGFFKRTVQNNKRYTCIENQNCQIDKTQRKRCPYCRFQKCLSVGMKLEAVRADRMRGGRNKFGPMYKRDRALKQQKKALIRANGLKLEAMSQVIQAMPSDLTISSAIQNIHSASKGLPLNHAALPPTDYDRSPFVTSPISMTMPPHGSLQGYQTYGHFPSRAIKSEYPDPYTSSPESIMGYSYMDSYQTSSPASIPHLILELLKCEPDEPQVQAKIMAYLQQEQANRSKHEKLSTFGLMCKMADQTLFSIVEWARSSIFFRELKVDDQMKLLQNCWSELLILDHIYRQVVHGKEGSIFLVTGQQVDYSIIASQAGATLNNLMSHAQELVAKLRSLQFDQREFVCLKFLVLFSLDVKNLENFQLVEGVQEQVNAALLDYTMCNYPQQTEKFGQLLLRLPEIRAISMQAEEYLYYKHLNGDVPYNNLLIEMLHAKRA
# SRC1 inh: human NCOA1 inhibition; inhibition, % at 3.6 µM; HEK293 GAL4-SRC1 luciferase reporter, luminescence; hit rate 0.12% among 360,000;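 active = inhibition above the campaign mean plus 3 SD, with each screening campaign given its own cutoff, cut at about 60% in these data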;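 note: 0% = DMSO treated cells and 100% = gossypol at 36 µM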
# GalR3 antagonist: blocks the human galanin receptor 3; HEK293 GalR3-CNG cAMP membrane potential fluorescence; galR3 body fused to GalR1 C-terminus; hit rate 0.44% among 360,000; inhibition, % at 3 µM; O60755;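 active = inhibition above the screen-wide average plus 3 SD, cut at about 13% in these data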;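 note: forskolin and galanin both at EC90 stimulate the cells; cAMP rise reported by CNG channel membrane potential dye signal; 0% = forskolin plus galanin with DMSO and 100% = forskolin alone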
# GalR3 antag conf: GalR3 (human) antagonism, confirmation; shares compounds with GalR3 antagonist; hit rate 59% among 1,600; inhibition, % at 3 µM; AID 652245; HEK293 GalR3 CNG cAMP biosensor, membrane potential fluorescence; galR3 fused to GalR1 carboxy tail; challenged with forskolin and galanin at EC90;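 active = inhibition above the primary screen's cutoff, the mean inhibition of all screened compounds plus 3 SD, cut at about 13% in these data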;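 note: 0% = forskolin plus galanin and 100% = forskolin alone with DMSO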
# CNG parental: acts as nonspecific agonist in parental HEK-CNG cells; hit rate 10% among 1,600; shares compounds with GalR3 antagonist; HEK293-CNG parental cells, cAMP membrane potential fluorescence; normalised: DMSO wells 0%, forskolin wells 100%; AID 652268; activation, % at 3 µM; in the data active = activation above about 1.3%
# * hit, by the source's call; · = not tested or not shown.
SMILES,SRC2 inh,SRC3 inh,COUP-TFII inh,LRH-1 inv ag,SRC1 inh,GalR3 antagonist,GalR3 antag conf,CNG parental
Cc1cc(=S)c2cccc(C)c2[nH]1,-22,·,14,·,·,21*,30*,0
N#C/C(N=Nc1ccccc1O)=N\Nc1ccccc1O,11,16,3,-7,-2,61*,84*,-2
O=c1cc(O)cc2n1CCC2,-32,-17,1,7,-9,-6,·,·
Cn1cnc([N+](=O)[O-])c1NC(C)(C)C,-11,11,5,-17,-11,4,·,·
O=C(Oc1ccc(Br)cc1C(=O)/C=C/c1ccccc1F)c1ccco1,-7,3,8,11,-9,24*,12,0
CCCCCCCCNc1ncnc2[nH]ncc12,11,12,38*,12,25,-5,·,·
Cc1ccc(S(=O)(=O)NCCCNS(=O)(=O)c2ccc(C)cc2)cc1,0,20,-17,-25,-7,-7,·,·
CCCn1c(N)c(C(=O)COC(=O)/C=C/c2ccc(OC(F)F)c(OC)c2)c(=O)[nH]c1=O,-9,14,15,11,7,-6,·,·
CC(NC(=O)c1ccco1)C(=O)N1CCN(c2cccc(Cl)c2)CC1 (stereo not drawn),8,19,3,15,4,-3,·,·
O=c1c(Cl)c(NCC2CCCO2)cnn1C12CC3CC(CC(C3)C1)C2 (stereo not drawn),-2,10,-24,10,5,15*,33*,0
O=[N+]([O-])c1cccc(-c2nnc(-c3ccccc3F)o2)c1,-116,-75,-24,-69,-79,-2,·,·
Cc1ccc(/C(N)=N/OC(=O)CCC2CCCC2)cc1,-30,7,21,-7,-9,13*,-2,0
O=C(NC1CC2CCC(C1)N2Cc1ccco1)c1ccccc1 (stereo not drawn),0,-10,9,6,5,0,·,·
CCCCCCNC(=O)CC(NS(=O)(=O)c1ccc(OC)cc1)C(C)C (stereo not drawn),-2,12,15,18,16,21*,-2,0
CC(=O)c1c(C)[nH]c(C(=O)Nc2ccc(F)c(F)c2F)c1C,-1,1,-5,-9,-19,-1,·,·
Cn1c(=O)c2c(ncn2Cc2ccc(Cl)cc2)n(C)c1=O,22,21,18,5,6,15*,0,0
CN(CC(=O)Nc1cccc(S(=O)(=O)N2CCCC2)c1)CC(=O)Nc1ccc(F)c(F)c1F,8,-1,0,18,-2,-6,·,·
CCN(Cc1ccccc1)c1ccc(/C=N/NC(=O)c2cccc(S(=O)(=O)N3CCOCC3)c2)cc1,5,28,9,58,-1,24*,89*,-2
C[C@H]1[C@@H](OC(=O)Nc2ccc(Br)cc2)CC[C@@]23CCCN2C(=O)CCC[C@@H]13,·,·,1,·,·,·,·,·
OCCCNc1ncnc2[nH]ncc12,-1,-5,10,6,1,-2,·,·
O=C(O)c1ccc2c(c1)C(c1ccccc1)OC2=O (stereo not drawn),-9,12,11,5,-24,-3,·,·
CC1(C)CC(=O)c2c(Cc3ccccc3)noc2C1,-26,6,21,-2,-36,20*,4,1.3*
COc1ccc2[nH]c(=O)c(CNc3ccc(C)cc3C)cc2c1,-41,0,-5,4,2,14*,5,0
CCc1ccccc1NC(=O)c1cnc2scc(C)n2c1=O,-6,-2,-1,5,-12,2,·,·
